Pf growth 48h = inhibits P. falciparum growth in the first generation, 48 h; P. falciparum luciferase growth in erythrocytes, 48 h; Potency, µM (highest dose often 28.7 µM), usual class: inhibitors; actives 5.9% (n = 310,000)
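A one-generation exposure of luciferase-tagged malaria parasites in RPMI 1640/Albumax erythrocyte culture, 37 C and 5% CO2. Inhibition is inferred from decreased luminescence after adding detection reagent.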
Pf growth 96h = inhibits malaria parasite growth, 96 h | P. falciparum luciferase reporter growth, 96 h | Potency, µM (doses to about 28.7 µM), most hits filed as inhibitors | actives 6.9% (n = 320,000) | AID 504834
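Infected RBCs, 2% Hct / 0.05% parasitemia final; luciferase-reporter P. falciparum; cpd 96 h, 37 C, 5% CO2; luciferase detection reagent; luminescence.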
AmpC no deterg = AmpC beta-lactamase inhibition without detergent; P00811; AmpC nitrocefin hydrolysis, absorbance 480 nm, 0.0001% Triton; Potency, µM (top dose mostly 57.1 µM), most hits filed as inhibitors; actives 0.52% (n = 330,000); also: nearly all actives have a fitted effect of over 20% in size
Target sequence (P00811 whole entry, looked up): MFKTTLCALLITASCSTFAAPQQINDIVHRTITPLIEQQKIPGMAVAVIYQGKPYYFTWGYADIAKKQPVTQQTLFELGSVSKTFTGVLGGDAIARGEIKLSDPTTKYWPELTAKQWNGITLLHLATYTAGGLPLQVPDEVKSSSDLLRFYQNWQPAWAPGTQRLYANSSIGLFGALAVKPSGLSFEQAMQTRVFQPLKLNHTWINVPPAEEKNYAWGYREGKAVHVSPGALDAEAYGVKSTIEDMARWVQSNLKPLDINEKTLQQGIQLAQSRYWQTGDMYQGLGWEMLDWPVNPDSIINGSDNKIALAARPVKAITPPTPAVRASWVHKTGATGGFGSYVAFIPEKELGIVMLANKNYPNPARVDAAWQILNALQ
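AmpC (5.3 nM in the dispensed reagent) in 20 mM phosphate pH 7.0 with 0.01% (detergent screen) or 0.0001% Triton X-100 was preincubated with compounds for 15 min at room temperature. Nitrocefin was then added from an 800 uM solution, and hydrolysis was followed at 480 nm.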
Sm TGR block = S. mansoni TGR enzyme inhibition. Potency, µM (titrated, usually from 114 µM), actives largely listed as inhibitors. Q962Y6. actives 3% (n = 360,000). AID 485364. purified TGR, DTNB reduction, TNB absorbance 405 nm; also: nearly all actives have a fitted effect of over 60% in size
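First, TGR (20 nM dispensed) and NADPH were mixed with compound. Second, a 15 min room-temperature incubation followed. Third, further NADPH and then DTNB were added to start the reaction. Finally, TNB absorbance was monitored kinetically.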
SARS PLpro yeast-1 = blocks SARS-CoV papain-like protease in a yeast assay; S. cerevisiae expressing SARS-CoV PLpro, growth rescue; Potency, µM (titrated, usually from 32.9 µM), hits mostly activators; actives 0.19% (n = 330,000); AID 485353; calls by dose curve; also: nearly all actives have a fitted effect of over 55% in size
AmpC detergent = inhibitors of E. coli AmpC beta-lactamase with detergent | P00811 | AmpC hydrolysis of nitrocefin, absorbance 480 nm, 0.01% Triton | Potency, µM (doses to about 114 µM), usual class: inhibitors | actives 0.041% (n = 370,000) | AID 485294; also: nearly all actives have a fitted effect of over 25% in size
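AmpC (5.3 nM in the dispensed reagent) in 20 mM phosphate pH 7.0 with 0.01% (detergent screen) or 0.0001% Triton X-100 was preincubated with compounds for 15 min at room temperature. Nitrocefin was then added from an 800 uM solution, and hydrolysis was followed at 480 nm.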
SARS PLpro yeast-2 = Rescues yeast growth by inhibiting SARS-CoV PLpro; AID 652038; calls only; shares compounds with SARS PLpro yeast-1; actives 19% (n = 1,000); yeast expressing SARS-CoV PLpro, growth phenotype rescue; call rule not given here
Of the large screens only hits and unclear results are named; the others gave an inactive call (follow-up assays come after a bar, where shown). This is a sample that favours compounds with a hit; in the whole collection about 12% have one here. Unless noted, calls follow the shape of the dose curve; as a rule, active = well fitted curve in the direction sought with a large enough effect; inconclusive = small, poorly fitted or top-dose-only effect, or another doubt; inactive = no such curve, though single readings can be large; an effect the other way counts as inactive or inconclusive.

CC(=O)c1ccc(-c2ccc(C(=O)Nc3nc(-c4ccccn4)cs3)o2)cc1	none (no result: Pf growth 48h, Pf growth 96h, Sm TGR block, AmpC detergent)
CN(C)c1ccc(S(=O)(=O)N2CCCCC2)cc1NC(=O)CN1C(=O)NC(C)(c2ccccc2)C1=O (centres undefined)	Pf growth 48h inconclusive, Pf growth 96h inconclusive, AmpC detergent inconclusive
O=C(Nc1ccc(F)c(Cl)c1)C1CCN(c2ncccn2)CC1	none (no result: Pf growth 48h, Pf growth 96h, AmpC no deterg, SARS PLpro yeast-1)
O=C(/C=C1\NC2(CCCC2)Cc2ccccc21)C(=O)N/N=C/c1ccccc1O	SARS PLpro yeast-1 7.94µM, AmpC detergent inconclusive | SARS PLpro yeast-2 active
CCOC(=O)c1c(C)n(C)c2cc(Br)c(C(=O)OC)cc12	none
COCC(O)CNc1ccccc1 (centres undefined)	Pf growth 96h 13.1µM, SARS PLpro yeast-1 inconclusive | SARS PLpro yeast-2 inactive
COc1ccc(NC(=O)CCS(=O)(=O)c2ccc(Br)s2)cc1	none
O=S(=O)(Nc1ccc(-c2ccc(N3CCCC3)nn2)cc1)c1cccc(C(F)(F)F)c1	none (no result: Pf growth 48h, Pf growth 96h, AmpC no deterg, SARS PLpro yeast-1)
CCCCCC(=O)N/N=C(\C)c1ccc(N2CCCCC2)cc1	Pf growth 96h inconclusive, SARS PLpro yeast-1 14µM | SARS PLpro yeast-2 inactive
C/C(CC(=O)NC12CC3CC(CC(C3)C1)C2)=N\NC(=O)c1ccc(C)cc1	none
O=C1CN(c2ccccc2)C(=S)N1C(=O)c1ccc(Br)cc1	Pf growth 96h inconclusive, Sm TGR block inconclusive
Cn1c(=O)[nH]c(=O)c2c1nc(N1CCOCC1)n2CCc1ccccc1	none (no result: Sm TGR block)
Cc1cc(/C=C(\C#N)C(=O)NC2CCCCCC2)c(C)[nH]1	Sm TGR block inconclusive, SARS PLpro yeast-1 12.6µM, AmpC detergent inconclusive | SARS PLpro yeast-2 inactive
CCC(C)NS(=O)(=O)c1ccc(S(=O)(=O)N2CC=C(c3ccc(F)cc3)CC2)cc1 (centres undefined)	none
CN(C)c1ccc(C(CNS(=O)(=O)c2ccc3ccccc3c2)c2c[nH]c3ccccc23)cc1 (centres undefined)	none
CCc1nnc(NC(=O)c2ccc(S(=O)(=O)N(CC(C)C)CC(C)C)cc2)o1	Pf growth 48h inconclusive, SARS PLpro yeast-1 inconclusive | SARS PLpro yeast-2 active
O=C(Nc1ccc(Br)cc1F)C(NS(=O)(=O)c1cccc2nsnc12)c1ccccc1 (centres undefined)	none (no result: Pf growth 48h, Pf growth 96h, AmpC no deterg, SARS PLpro yeast-1)
COc1ccc(CCNC(=O)C2(c3ccccc3)CC2)cc1	SARS PLpro yeast-1 inconclusive
C=CCNC(=S)Nc1ccc2nsnc2c1	Pf growth 96h inconclusive, Sm TGR block inconclusive
COc1ccc(CN2CCCC(CO)(Cc3cccc(Cl)c3)C2)cc1OC (centres undefined)	Pf growth 96h inconclusive, AmpC detergent inconclusive
COc1ccc([C@H]2CC(=O)C=C(c3cccc(F)c3OC)C2)cc1	none
Cc1ccc(C(=O)Nc2ccccc2N2CCCC2)s1	Pf growth 48h inconclusive, Pf growth 96h inconclusive, AmpC detergent inconclusive
NOCC(=O)O	SARS PLpro yeast-1 inconclusive | SARS PLpro yeast-2 inactive
CC(C)NC(=S)N/N=C/c1ccc2c(c1)OCCO2	SARS PLpro yeast-1 16µM | SARS PLpro yeast-2 active
Cc1cccc2sc(NNC(=O)c3ccc(S(=O)(=O)N4CC(C)CC(C)C4)cc3)nc12 (centres undefined)	Pf growth 48h inconclusive, Pf growth 96h 2.94µM, SARS PLpro yeast-1 3.98µM | SARS PLpro yeast-2 active
CC(=O)c1ccc(S(=O)(=O)N(CCCO)Cc2cc3cc(C)ccc3[nH]c2=O)cc1	Pf growth 96h inconclusive
CCCC(=O)Nc1ccc(C(=O)NNC(=O)c2ccco2)cc1	SARS PLpro yeast-1 inconclusive | SARS PLpro yeast-2 inactive
CCOC(=O)CSc1n[nH]c(-c2cccnc2)n1	SARS PLpro yeast-1 inconclusive
CCCCNC(=S)NC(=O)c1ccccc1Br	SARS PLpro yeast-1 11.2µM | SARS PLpro yeast-2 active
CCOC(=O)C1CCCN(C(=O)c2csc(-c3ccc4c(c3)CCO4)n2)C1 (centres undefined)	none
